Results from the supplement of paper PMC12067926.

Experiments:
Assay in all cases: relative growth (AUC of 72 h growth curve relative to DMSO control, dAUC) (ratio); higher = more growth (less inhibition), active = hit call of the paper
Details in all cases: 20 µM;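 active = growth AUC significantly below the DMSO wells by Dunnett test; inactive = the rest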
[1] = tested on: Aeromonas 1 (Aeromonas sp. AE235)
Outline: (§1)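 For relative growth (dAUC), the spline-integrated area under the growth curve was divided by the mean of the DMSO controls. Results were averaged over three biological replicates. Each replicate used a 1:100 dilution, into 96-well plates holding each chemical at 20 µM (1% DMSO), of isolates from Icelandic stream sediments and Silwood Park soil or whole sediment communities that had been grown to carrying capacity in Luria–Bertani medium. Plates were shaken briefly before each hourly A600 reading over 72 h.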

[2] = tested on: Aeromonas 2 (Aeromonas sobria)
Outline: as §1

[3] = tested on: Aeromonas 3 (Aeromonas popoffii)
Outline: as §1

[4] = tested on: Argrobacterium 1 (Agrobacterium sp.)
Outline: as §1

[5] = tested on: Arthrobacter 1 (Arthrobacter humicola)
Outline: as §1

[6] = tested on: Arthrobacter 2 (Arthrobacter humicola)
Outline: as §1

[7] = tested on: Arthrobacter 3 (Arthrobacter sp.)
Outline: as §1

Community 4 = tested on: Community 4
Outline: as §1

Community 6 = tested on: Community 6
Outline: as §1

Measured: relative growth

COc1ccc(C(=CC(=O)N2CCOCC2)c2ccc(Cl)cc2)cc1OC (mixture of isomers)
inactive: [1] 0.973 | [2] 0.993 | [3] 0.998 | [4] 1.03 | [5] 1.06 | [6] 0.983 | [7] 0.973 | Community 4 1.07 | Community 6 0.974

CS(=O)(=O)NC(=O)c1cc(Oc2ccc(C(F)(F)F)cc2Cl)ccc1[N+](=O)[O-]
inactive: [1] 1.02 | [2] 1.02 | [3] 1.03 | [4] 1.02 | [5] 0.905 | [6] 1.07 | [7] 1.05 | Community 4 1.02 | Community 6 1.03

CCCCN(CCCC)SN(C)C(=O)Oc1cccc2c1OC(C)(C)C2
inactive: [1] 1.06 | [2] 1.03 | [3] 1.05 | [4] 1.07 | [5] 1.23 | [6] 0.838 | [7] 0.966 | Community 4 0.917 | Community 6 0.92

CC(COc1ccc(Oc2ccccc2)cc1)Oc1ccccn1 (stereo not drawn)
inactive: [1] 1.04 | [2] 0.997 | [3] 1.08 | [4] 1.09 | [5] 1.11 | [6] 0.937 | [7] 0.925 | Community 4 1.08 | Community 6 1.07

CCC(C)c1ccccc1OC(=O)NC (stereo not drawn)
inactive: [1] 1 | [2] 0.975 | [3] 0.991 | [4] 1.06 | [5] 0.921 | [6] 1.08 | [7] 1.08 | Community 4 1.06 | Community 6 1.07

CS(=O)(=O)c1cc(C(F)(F)F)ccc1C(=O)c1cnoc1C1CC1
inactive: [1] 1.02 | [2] 1.01 | [3] 1.04 | [4] 1.01 | [5] 1.1 | [6] 1.08 | [7] 1.04 | Community 4 1.14 | Community 6 1.13

CC[C@H]1CCC[C@H](O[C@H]2CC[C@H](N(C)C)[C@@H](C)O2)[C@@H](C)C(=O)C2=C[C@@H]3[C@@H](C=C(C)[C@@H]4C[C@@H](O[C@@H]5O[C@@H](C)[C@H](OC)[C@@H](OC)[C@H]5OC)C[C@@H]34)[C@@H]2CC(=O)O1.CC[C@H]1CCC[C@H](O[C@H]2CC[C@H](N(C)C)[C@@H](C)O2)[C@@H](C)C(=O)C2=C[C@H]3[C@@H]4C[C@H](O[C@@H]5O[C@@H](C)[C@H](OC)[C@@H](OC)[C@H]5OC)C[C@H]4C=C[C@H]3C2CC(=O)O1
inactive: [1] 0.972 | [2] 0.977 | [3] 0.979 | [4] 1.08 | [5] 0.832 | [6] 0.89 | [7] 0.999 | Community 4 0.855 | Community 6 0.699

COC(=O)Nc1nc2ccccc2[nH]1
inactive: [1] 1.01 | [2] 0.956 | [3] 0.973 | [4] 0.992 | [5] 1.04 | [6] 1.05 | [7] 1.12 | Community 4 1.02 | Community 6 0.998

Cc1cc(C2CC2)nc(Nc2ccccc2)n1
active: [7] 0.542
inactive: [1] 1.01 | [2] 0.948 | [3] 1.05 | [4] 0.93 | [5] 0.989 | [6] 0.898 | Community 4 0.978 | Community 6 1

CC(C)OC(=O)Nc1cccc(Cl)c1
inactive: [1] 0.932 | [2] 0.969 | [3] 1.05 | [4] 0.93 | [5] 0.95 | [6] 1 | [7] 0.964 | Community 4 1.11 | Community 6 1.13

CN1COCN(Cc2cnc(Cl)s2)/C1=N\[N+](=O)[O-]
inactive: [1] 0.991 | [2] 0.983 | [3] 0.984 | [4] 1.04 | [5] 1.04 | [6] 1.02 | [7] 1.13 | Community 4 1.04 | Community 6 0.963

C/C(=N\C#N)N(C)Cc1ccc(Cl)nc1
inactive: [1] 0.986 | [2] 1.01 | [3] 1.04 | [4] 0.965 | [5] 1.03 | [6] 0.972 | [7] 0.973 | Community 4 1 | Community 6 1.05

Fc1ccc(Oc2ccnc3cc(Cl)cc(Cl)c23)cc1
inactive: [1] 1.01 | [2] 1.03 | [3] 1 | [4] 1.06 | [5] 0.954 | [6] 1.1 | [7] 1.08 | Community 4 0.987 | Community 6 0.935

CC(C)OC(=O)C(C(=O)OC(C)C)=C1SCCS1
inactive: [1] 0.961 | [2] 0.967 | [3] 0.993 | [4] 1.02 | [5] 1.02 | [6] 0.922 | [7] 0.975 | Community 4 0.901 | Community 6 0.886

CON(C)C(=O)Nc1ccc(Cl)c(Cl)c1
inactive: [1] 0.924 | [2] 0.996 | [3] 0.996 | [4] 0.869 | [5] 0.952 | [7] 0.929 | Community 4 0.943 | Community 6 0.995
active: [6] 0.595

CC1(C)CON(Cc2ccccc2Cl)C1=O
inactive: [1] 0.978 | [2] 0.966 | [3] 1.01 | [4] 1 | [5] 0.963 | [6] 0.879 | [7] 1.08 | Community 4 0.973 | Community 6 0.946

N#Cc1cc(Br)c(O)c(Br)c1
inactive: [1] 0.985 | [2] 0.899 | [3] 1.01 | [4] 1.03 | [5] 0.984 | [6] 0.827 | [7] 1.02 | Community 4 1.08 | Community 6 1.05

ClC1C(Cl)C(Cl)C(Cl)C(Cl)C1Cl (stereo not drawn)
inactive: [1] 1.02 | [2] 0.964 | [3] 0.994 | [4] 1 | [5] 1.04 | [6] 0.837 | [7] 0.909 | Community 4 0.976 | Community 6 0.931

OC(Cn1cncn1)(c1ccc(F)cc1)c1ccccc1F (stereo not drawn)
inactive: [1] 0.996 | [2] 1.04 | [3] 1.01 | [4] 1.02 | [5] 0.835 | [6] 1.11 | [7] 1.04 | Community 4 1.08 | Community 6 1.07

Nc1c([N+](=O)[O-])ccc(Oc2ccccc2)c1Cl
inactive: [1] 0.959 | [2] 0.953 | [3] 0.961 | [4] 0.972 | [5] 0.894 | [6] 0.826 | [7] 0.957 | Community 4 0.851 | Community 6 0.856

Clc1ccc(C(c2ccc(Cl)cc2)C(Cl)(Cl)Cl)cc1
active: [5] 0.353 | [6] 0.211 | [7] 0.316
inactive: [1] 0.999 | [2] 0.972 | [3] 0.973 | [4] 1.02 | Community 4 0.976 | Community 6 0.983

CO/C=C(/C(=O)OC)c1ccccc1COc1cccc(C(F)(F)F)n1
inactive: [1] 0.992 | [2] 0.905 | [3] 0.97 | [4] 1.06 | [5] 0.923 | [6] 0.886 | [7] 1.02 | Community 4 0.935 | Community 6 0.929

CNC(=O)ON=C(C)SC
inactive: [1] 0.953 | [2] 0.974 | [3] 1.01 | [4] 0.974 | [5] 0.962 | [6] 1.01 | [7] 0.971 | Community 4 1.09 | Community 6 1.05

Cc1cc(C(C#N)c2ccc(Cl)cc2)c(Cl)cc1NC(=O)c1cc(I)cc(I)c1O (stereo not drawn)
active: [2] 0.788 | [5] 0.0129 | [6] 0.011 | [7] 0.0114 | Community 4 0.631 | Community 6 0.454
inactive: [1] 0.979 | [3] 0.96 | [4] 0.833

CC(C)(C)[C@@H](O)[C@H](Oc1ccc(Cl)cc1)n1cncn1
inactive: [1] 1.02 | [2] 1.04 | [3] 1.03 | [4] 1.03 | [5] 1.15 | [6] 1.1 | [7] 1.02 | Community 4 1.14 | Community 6 1.12

O=C(NCCc1ncc(C(F)(F)F)cc1Cl)c1ccccc1C(F)(F)F
inactive: [1] 0.997 | [2] 0.977 | [3] 0.973 | [4] 1.13 | [5] 0.873 | [6] 0.931 | [7] 1.01 | Community 4 0.994 | Community 6 0.939

CC1(C)C(C=C(Cl)Cl)C1C(=O)OC(C#N)c1ccc(F)c(Oc2ccccc2)c1 (stereo not drawn)
inactive: [1] 0.997 | [2] 1 | [3] 1.07 | [4] 1.03 | [5] 1.19 | [6] 0.879 | [7] 0.946 | Community 4 0.954 | Community 6 0.928
